Luc counter – Counterscreen for Luciferase (Kinase-Glo TM) Inhibition. Luciferin 4-monooxygenase (Photuris pensylvanica), Q27757. Kinase-Glo luciferase, ATP luminescence, 8 min. Potency, µM (doses to about 38.3 µM), hits mostly inhibitors. 0.28% of 200,000 active; note: nearly all actives have a fitted effect of over 60% in size
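Light output from Kinase-Glo luciferase with luciferin and 10 uM ATP in 50 mM imidazole pH 7.2, KCl, MgCl2, Tween 20, BSA; compound pin-delivered, 8-min ambient incubation, then luminescence read.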
Gal4-VP16 FLuc – VP16 counterscreen qHTS for inhibitors of ROR gamma transcriptional activity | AID 2546, 2010 | 3.5% of 310,000 active | Drosophila S2 Gal4-VP16 UAS-luciferase, luminescence, 20 h | Potency, µM (series often up to 53.6 µM), most hits filed as inhibitors;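 note: Gal4-VP16 expression switched on by copper sulfate through the metallothionein promoter; nearly all actives have a fitted effect of over 50% in size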
RORgamma inh – qHTS for inhibitors of ROR gamma transcriptional activity; Drosophila S2 Gal4-RORgamma UAS-luciferase reporter, 20 h; AID 2551, 2010; Nuclear receptor ROR-gamma (Mus musculus), P51450; 5.4% of 310,000 active; Potency, µM (series often up to 53.6 µM), actives largely listed as inhibitors; note: nearly all actives have a fitted effect of over 60% in size
Target sequence (P51450 whole entry, looked up, the tested form may be a part): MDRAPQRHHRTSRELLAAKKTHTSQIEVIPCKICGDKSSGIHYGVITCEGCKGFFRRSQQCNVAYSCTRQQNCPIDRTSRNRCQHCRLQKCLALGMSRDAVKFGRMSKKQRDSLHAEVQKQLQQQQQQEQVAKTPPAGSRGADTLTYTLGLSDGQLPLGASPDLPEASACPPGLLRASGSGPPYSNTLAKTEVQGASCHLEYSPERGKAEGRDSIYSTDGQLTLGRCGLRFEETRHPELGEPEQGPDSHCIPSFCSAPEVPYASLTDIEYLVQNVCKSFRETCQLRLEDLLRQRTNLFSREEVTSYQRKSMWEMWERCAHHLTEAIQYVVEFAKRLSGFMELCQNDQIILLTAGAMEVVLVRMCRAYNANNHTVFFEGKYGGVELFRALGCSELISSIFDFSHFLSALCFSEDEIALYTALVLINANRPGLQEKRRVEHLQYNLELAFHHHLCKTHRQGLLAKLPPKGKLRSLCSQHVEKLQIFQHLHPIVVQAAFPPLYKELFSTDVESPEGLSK
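Using a luciferase readout, inhibitors were identified by reduced reporter activity in Drosophila cells coexpressing a copper-inducible Gal4–ROR gamma fusion and UAS-driven Photinus luciferase, incubated 20 hr after 700 uM copper sulfate.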
Large screens that a line does not name were inactive; ! = not confirmed by another sample. Hits are enriched below; roughly 6.4% of the tested compounds scored in any of these assays. Calls come from the whole dose curve; as a rule, active = well fitted curve in the direction sought with a large enough effect; inconclusive = small, poorly fitted or top-dose-only effect, or another doubt; inactive = no such curve, though single readings can be large; an effect the other way counts as inactive or inconclusive.

O=C(CNCC1(N2CCOCC2)CCCCC1)Nc1ccc(Cl)cc1	none
O=C(OCN1C(=O)c2ccccc2C1=O)c1cccc(S(=O)(=O)N2CCOCC2)c1	none (no result: Luc counter)
Cc1ccc(S(=O)(=O)NCC(C)NC(=O)CN2CCOCC2)cc1 (stereo unspecified)	none (no result: Luc counter)
O=C(N/N=C/c1ccncc1)c1ccccc1[N+](=O)[O-]	none
O=C1CCN(CCc2ccccc2)CCN1C(CSc1ccc(Br)cc1)Cc1ccccc1 (stereo unspecified)	RORgamma inh inconclusive (no result: Luc counter)
COc1ccc(C(C)NC(=S)NC2CCCC2)cc1OC (stereo unspecified)	Gal4-VP16 FLuc inconclusive, RORgamma inh inconclusive
Cc1[nH]n(-c2ccccc2)c(=O)c1C(C[N+](=O)[O-])c1ccccc1Cl (stereo unspecified)	none
Cc1nn(-c2ccccc2)c2sc(C(=O)O)cc12	none
O=C(/C=C/c1ccccc1)c1ccccn1	Luc counter 14.1µM, Gal4-VP16 FLuc inconclusive
Cc1cc(-c2nn(-c3ccccc3F)cc2CN(C)CC(O)CO)c(C)s1 (stereo unspecified)	none (no result: Luc counter)
O=C(Nc1ccccc1O)C(c1ccccc1)c1ccccc1	Gal4-VP16 FLuc 15.8µM, RORgamma inh inconclusive (no result: Luc counter)
COc1cccc(N2CCN(c3ccc4nnc(CCC(=O)Nc5ccc(F)cc5)n4n3)CC2)c1	none (no result: Luc counter)
C=CCCC(=O)N1CCCC(Cc2cccc(Cl)c2)(C(=O)OCC)C1 (stereo unspecified)	none (no result: Luc counter)
Cc1cc(C(=O)CCl)c(C)n1-c1cccc([N+](=O)[O-])c1	Gal4-VP16 FLuc inconclusive, RORgamma inh 8.9µM
C/C(=N\NC(=O)c1ccccc1[N+](=O)[O-])c1c(O)cc(C)oc1=O	Gal4-VP16 FLuc 6.3µM, RORgamma inh 3.2µM
N#Cc1c[nH]n2c(=O)c3c(nc12)CCCC3	none
CC(C)/C=C1\CC/C(=C\c2cccnc2)C1=O	RORgamma inh inconclusive
Nc1c(C(=O)NC2CCCCC2)c2nc3ccccc3nc2n1/N=C/c1ccco1	Gal4-VP16 FLuc inconclusive, RORgamma inh 12.6µM
COC(=O)N/N=C/c1cc([N+](=O)[O-])cc(Br)c1O	Gal4-VP16 FLuc inconclusive, RORgamma inh 11µM
CC(C)Cc1nn2c(=O)cc(CSCC(=O)Nc3ccccc3F)nc2s1	none (no result: Luc counter)
O=C(O)/C=C/C(=O)NC1CCC(CC2CCC(NC(=O)/C=C/C(=O)O)CC2)CC1 (stereo unspecified)	none
COc1cc(C(=S)N2CCC(C)CC2)ccc1O	Gal4-VP16 FLuc inconclusive
Cc1cccc(N(C)C(=O)C2CCCN2S(=O)(=O)c2cccc3nsnc23)c1 (stereo unspecified)	none (no result: Luc counter)
Cc1cc(C)nc(Nc2nc(-c3ccccc3)cs2)n1	Gal4-VP16 FLuc inconclusive, RORgamma inh 4.47µM (no result: Luc counter)
CCn1c(=O)cc(SCC(=O)Nc2ccc(C)cn2)c2ccccc21	none
Cn1c(CNC(=O)c2ccccc2F)nnc1SCCOc1ccccc1	none
COc1ccccc1NC(=S)NC(=O)CC(C)C	Gal4-VP16 FLuc 12.6µM, RORgamma inh 2.24µM
Cc1cccc(C2=N[C@@H](Cc3ccccc3)CO2)c1	none
COc1ccccc1/C=C/C=N/Nc1cccc(C(=O)O)c1	none (no result: Luc counter)
O=C(N=Nc1c(O)[nH]c2ccccc12)c1ccc2c(c1)OCO2	Luc counter 10µM, Gal4-VP16 FLuc inconclusive, RORgamma inh inconclusive
O=CNCCCc1nc2ccccc2n1CCc1ccccc1	none (no result: Luc counter)
C[C@H](NC(=O)c1nc[nH]c1C(=O)N[C@@H](Cc1ccccc1)C(=O)OC(C)(C)C)C(=O)OCc1ccccc1	Gal4-VP16 FLuc inconclusive, RORgamma inh 7.9µM (no result: Luc counter)
CCOc1ncccc1C(=O)OC(C)C(=O)NC(=O)NC1CCCCC1 (stereo unspecified)	none
O=C(CCl)c1ccc2[nH]c(=O)oc2c1	none (no result: Luc counter)
O=C(c1ccc2[nH]c(=O)c(=O)[nH]c2c1)N1CCN(Cc2ccccc2)CC1	none (no result: Luc counter)
N#Cc1cccc(NC(=O)N2CCCC3(CCN(C(=O)c4cccc(F)c4)CC3)C2)c1	none
CCc1nc(N2CCN(CC(=O)NCC3CCCO3)CC2)c(C#N)c2c1COC(C)(C)C2 (stereo unspecified)	none (no result: Luc counter)
Cc1nn2c(Nc3ccc(F)cc3)c3c(nc2c1-c1ccccc1)CCC3	Gal4-VP16 FLuc inconclusive, RORgamma inh 2.82µM
O=C(c1ccc(Cn2c(=S)[nH]c3cc4c(cc3c2=O)OCO4)cc1)N1CCN(c2ncccn2)CC1	RORgamma inh inconclusive
COc1cccc(C(=O)Nc2ccc3c(c2)OCO3)c1OC	RORgamma inh inconclusive (no result: Luc counter)
c1ccc(-c2csc(Nc3nc(N4CCOCC4)nc(N4CCOCC4)n3)n2)cc1	none
O=C(N/N=C\c1cc(Br)c(Br)o1)c1cncc(Br)c1	Gal4-VP16 FLuc 2µM, RORgamma inh 1.41µM
COCCNC(=S)NNC(=O)CSCc1ccc(Cl)cc1Cl	RORgamma inh 10µM
Cc1cc(C)c(S(=O)(=O)ON2C(=O)c3ccccc3C2=O)cc1C	Gal4-VP16 FLuc 15.8µM, RORgamma inh 14.1µM
O=c1c(-c2ccc(Cl)cc2)nc2cnc(N3CCOCC3)nc2n1CCc1ccccc1	none (no result: Luc counter)
CC1=NN(c2nc(-c3ccccc3)cs2)C(=O)C1	none
CCCN1CCC(=O)N(CCSc2ccc(Br)cc2)CC1	none (no result: Luc counter)
COc1cccc([C@@H]2Oc3ccc(OC)cc3C(=O)[C@H]2OC(=O)NS(=O)(=O)c2ccc(C)cc2)c1	RORgamma inh inconclusive
COc1ccc2c(c1)-c1c(ssc1=S)C(C)(C)N2S(=O)(=O)c1ccc(C)cc1	RORgamma inh 8.9µM
NC(=NCCCCCCN=C(N)/N=C(\N)Nc1ccc(Cl)cc1)/N=C(\N)Nc1ccc(Cl)cc1	Gal4-VP16 FLuc 16µM!, RORgamma inh inconclusive
Cc1ccsc1C(=O)N1CCCC(CO)(Cc2ccccc2)C1 (stereo unspecified)	RORgamma inh inconclusive (no result: Luc counter)
CNC(=O)c1[nH]cnc1C(=O)N[C@@H](Cc1ccccc1)C(=O)OCc1ccccc1	Gal4-VP16 FLuc inconclusive, RORgamma inh 18µM (no result: Luc counter)
COc1ccccc1NC(=O)CC(=O)Nc1ccccc1OC	none (no result: Luc counter)
CCOC(=O)CNC(=O)CSc1nnc(SCC(=O)NCC(=O)OCC)s1	none
COc1cccc(NC(=O)CN(C)C(=O)c2ccc(-c3ccccc3Cl)o2)c1	none (no result: Luc counter)
Cc1cc(=O)[nH]c(SC(C)C(=O)Nc2cccc3ccccc23)n1 (stereo unspecified)	RORgamma inh inconclusive (no result: Luc counter)
Cc1ccc(/C=N/n2c(-c3ccc(Cl)cc3)n[nH]c2=S)o1	RORgamma inh 6.3µM (no result: Luc counter)
Cc1cc(C(=O)CCl)c(C)n1-c1ccon1	Gal4-VP16 FLuc inconclusive, RORgamma inh 8.9µM
O=C(Nc1cccc(F)c1)N1CCC2(CC1)CCN(C(=O)c1ccco1)CC2	RORgamma inh inconclusive
COc1ccc(C2c3ccc4ccccc4c3Oc3ncn(CCO)c(=N)c32)cc1OC (stereo unspecified)	RORgamma inh inconclusive (no result: Luc counter)
S=C(NCCc1ccccc1)Nc1ccc(Nc2ccccc2)cc1	Gal4-VP16 FLuc 13µM, RORgamma inh 5µM
C/C(CC1CC2=C(CC1(C)C)C(C)(C)CCC2)=N\NC(N)=S (stereo unspecified)	Gal4-VP16 FLuc 3.2µM, RORgamma inh 2µM
CC(=O)CC1=NC(C)(C)Cc2ccccc21	none
CCCNC(=S)Nc1ccccc1	Gal4-VP16 FLuc inconclusive, RORgamma inh 10µM (no result: Luc counter)
Cc1[nH]n2c(=O)c3c(nc2c1-c1ccccc1)CCC3	Gal4-VP16 FLuc inconclusive, RORgamma inh 13µM

Compound activity (PubChem)
